Test results published in PubChem BioAssay AID1930 (Vanderbilt High Throughput Screening Facility, 2009).
Active and inactive are the calls of the source. The rule behind the calls is not given here.

target: Muscarinic acetylcholine receptor M2 (Homo sapiens) (UniProt P08172); test: hM2 allosteric modulation, ACh fold-shift, selectivity assay for M4 PAM project, cell-based, Gqi5 chimera, calcium (AID 1930); details: hM2/Gqi5 cells; series mostly up to 10 µM
Sequence (P08172 whole entry, looked up): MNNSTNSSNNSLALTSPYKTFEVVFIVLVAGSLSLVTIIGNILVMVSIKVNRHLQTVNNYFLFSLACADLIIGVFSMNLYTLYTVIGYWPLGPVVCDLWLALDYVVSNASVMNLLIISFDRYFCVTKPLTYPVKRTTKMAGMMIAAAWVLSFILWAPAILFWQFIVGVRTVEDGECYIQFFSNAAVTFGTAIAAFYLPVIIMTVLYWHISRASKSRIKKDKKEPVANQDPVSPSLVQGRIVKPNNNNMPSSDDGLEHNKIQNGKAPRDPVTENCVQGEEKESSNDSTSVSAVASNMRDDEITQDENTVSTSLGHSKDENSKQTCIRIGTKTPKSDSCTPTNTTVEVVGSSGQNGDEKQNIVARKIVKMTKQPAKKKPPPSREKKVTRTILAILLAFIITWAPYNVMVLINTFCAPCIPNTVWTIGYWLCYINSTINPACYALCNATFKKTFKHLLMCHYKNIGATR

outcome, inactive:
Cc1cc(OCc2ccncc2)nc2sc(C(=O)NCc3cc(F)ccc3F)c(N)c12, Cc1cc(OCc2ccncc2)nc2sc(C(=O)NCc3cccc(F)c3F)c(N)c12, Cc1cc(OCCN2CCOCC2)nc2sc(C(=O)NC(C)(C)C)c(N)c12, COc1ccc(CNC(=O)c2sc3nc(OCc4ccncc4)cc(C)c3c2N)cc1
